The values that follow come from PubChem BioAssay.

SMILES strings stand for the structures. A number with no mark means an inactive call. Activity calls are given as the source filed them.

The assay can be described thus: S. cerevisiae growth modulation with rapamycin, primary screen, strain BY4716, OD600, 96 h (AID 1091). Further: test concentration not given here. Particulars: higher = more signal, called active from +8 up or from −8 down.
`COc1ccc(C(O)C2C=CC3C(=O)N(c4ccccc4)C(=O)C3N2Nc2ccc(C#N)cc2)c2ccccc12` (stereo unspecified): the z-score is 0.906.

With `COCCOC(=O)N1C(=O)[C@@]2(c3ccccc31)[C@H](C(=O)N1CCN(c3ncccn3)CC1)[C@H]1C(=O)O[C@H](c3ccccc3)[C@H](c3ccccc3)N1[C@@H]2c1ccc(OCCO)cc1`, the z-score was 5.84.

For the compound `CC=CC(O)C1C=CC2C(=O)N(c3ccccc3)C(=O)C2N1Nc1ccccc1` (stereo unspecified), the z-score is -0.474.

Turning to `Cc1ccc(S[C@]2(C(=O)NCC(F)(F)F)CC(=O)N(Cc3ccccc3)[C@@H]2c2ccc(CO)cc2)cc1`, the z-score is -0.711.

With `[N-]=[N+]=Nc1ccccc1C[C@@]1(C(=O)O)N=C(c2ccc(OCCCO)cc2)O[C@@H]1c1ccccc1`, the z-score is -1.45.

Take `COCCCNC(=O)[C@]1(Cc2ccccc2CN=[N+]=[N-])N=C(c2ccc(OCCCO)cc2)O[C@@H]1c1ccccc1`: the z-score is 30.9 (active).

On to `CC(C)OC(=O)CC(=O)CC(O)c1cccc(C#N)c1` (stereo unspecified), for which the z-score is -1.66.

`CCCC=C(CCC)[C@@H](NP(=O)(c1ccccc1)c1ccccc1)c1ccc(C(F)(F)F)cc1`: the z-score is 0.0291.

Consider `CCCN1C(=O)[C@]2(Cc3ccccc3)N=C(c3ccc(OCCCO)cc3)O[C@@H]2c2ccccc21`, for which the z-score was 0.585.

Consider `C[C@]12C(=O)N(CCCCCCO)[C@@H]3C(=O)N(c4ccc(Cl)cc4)CC=CC31O[C@@H]1/C=C\CCCOC(=O)C12` (stereo partly specified), for which the z-score is -0.695.

On to `COCCOC(=O)N1C(=O)[C@@]2(c3ccccc31)[C@H](c1ccc(OCCO)cc1)N1[C@H](c3ccccc3)[C@H](c3ccccc3)OC(=O)[C@H]1[C@@H]2C(=O)Nc1nc2ccccc2s1`, for which the z-score is 2.33.

Turning to `C=CCN1Cc2ccccc2C[C@@]2(N=C(c3ccc(OCCCO)cc3)O[C@H]2c2ccccc2)C1=O`, the z-score is 4.42.

In the case of `CN(C)CCCCNC(=O)[C@H]1C[C@H]2C(=O)N3CCC[C@H]3C(=O)N2[C@H]1c1ccc(O)cc1`, the z-score is -0.384.

For the compound `COC1(C)CN(Cc2ccccc2Br)[C@H](/C=C/c2ccccc2)[C@H](Cc2ccccc2)O1` (stereo partly specified), the z-score was 0.243.

Consider `COc1cc(OC)c(C(O)C2C=CC3C(=O)N(c4ccccc4)C(=O)C3N2Nc2ccc(C#N)cc2)cc1Br` (stereo unspecified), for which the z-score is -0.772.

With `O=C(O)[C@]1(Cc2ccccc2)N=C(c2ccc(OCCCO)cc2)O[C@@H]1c1ccccc1`, the z-score is 0.286.

Consider `O=C1c2ccccc2[C@@]2(Cc3ccccc3N(C3CC3)C2=O)[C@H](c2ccc(CO)cc2)N1C1CCCCC1`, for which the z-score is -0.728.

`COCCOC(=O)N1C(=O)[C@@]2(c3cc(C#CCC(C(=O)OC)C(=O)OC)ccc31)[C@H](c1ccc(OCCO)cc1)N1[C@H](c3ccccc3)[C@H](c3ccccc3)OC(=O)[C@H]1[C@@H]2C(=O)N1CCN(c2ncccn2)CC1`: the z-score is 6.44.

For the compound `O=C1O[C@@H](c2ccccc2)[C@@H](c2ccccc2)N2[C@@H](c3ccccc3OCCO)[C@]3(C(=O)Nc4ccc(C#CCCO)cc43)[C@@H](C(=O)N3CCN(c4ncccn4)CC3)[C@H]12`, the z-score was 3.99.

For the compound `COc1cc(CO)cc(I)c1O[C@H]1C=C(C(=O)NCCO)C[C@@H](N(CC2CCCCC2)C(=O)c2ccc(C(F)(F)F)cc2)[C@@H]1O`, the z-score is -0.0789.

Take `Cc1c(NC(=O)/C(C#N)=C/C=C/c2ccccc2[N+](=O)[O-])c(=O)n(-c2ccccc2)n1C`: the z-score is 0.477.

As for `CCC[C@@H]1C[C@@]1(CCC)[C@@H](NP(=O)(c1ccccc1)c1ccccc1)c1ccc(Cl)cc1`, the z-score is 0.956.

Regarding `C=CCN1C(=O)[C@]2(CC=C)N=C(c3ccc(OCCCO)cc3)O[C@@H]2c2ccccc21`, the z-score is 0.164.

In the case of `O=C1c2ccccc2[C@](Cc2ccccc2I)(C(=O)NCCN2CCOCC2)[C@H](c2ccc(CO)cc2)N1Cc1ccccc1`, the z-score was -0.477.

In the case of `COC(=O)[C@@]1(Cc2ccc(F)cc2)[C@H]2c3cc(C(=O)N4CCCC4)n(CCc4c[nH]c5ccc(OC)cc45)c3C[C@H]2CN1C(=O)c1ccccc1`, the z-score was 2.07.

Consider `O=C1c2ccccc2[C@](Cc2ccccc2I)(C(=O)NCc2ccccc2)[C@H](c2ccc(CO)cc2)N1C1CCCCC1`, for which the z-score was -0.0677.

As to `COCC(=C=CC[C@H](O)c1cccc(OCCO)c1)C[C@H](O)c1ccccn1`, the z-score was 0.371.

Regarding `CN1C2C=C(CCCO)C(C3C(=O)N(C(N)=O)C(=O)C32)C1c1cccs1` (stereo unspecified), the z-score is 0.689.

For `CN(C)CCCNC(=O)[C@@H]1c2ccccc2C(=O)N(Cc2ccc(OC(F)(F)F)cc2)[C@H]1c1ccc(CO)cc1`, the z-score is -1.41.

Regarding `CC(C)(C)OC(=O)CC[C@]1(C(=O)NCCN2CCOCC2)N=C(c2ccc(OCCCO)cc2)O[C@H]1c1ccccc1`, the z-score was -0.23.

For the compound `CC(C)CNC(=O)[C@@H]1c2ccccc2C(=O)N(Cc2cc(F)cc(C(F)(F)F)c2)[C@H]1c1ccc(CO)cc1`, the z-score is -0.483.

As to `C=C(/C(=C/C[C@@H](OC(=O)c1ccncc1)c1ccc(OCCO)cc1)c1cc(C(=O)OC)ccc1OC)C(C)C`, the z-score is 0.339.

For the compound `C=C(CCCC)/C(=C/C[C@@H](OC(=O)c1ccncc1)c1cccc(OCCO)c1)c1cnc2ccccc2c1`, the z-score was 1.53.

With `C=CCOC(=O)[C@H]1[C@@H]2C(=O)O[C@@H](c3ccccc3)[C@@H](c3ccccc3)N2[C@@H](c2ccc(OCCOC(=O)[C@H]3C[C@H]4C(=O)N[C@@H](Cc5ccccc5)C(=O)N4[C@H]3c3cccc(OCCO)c3)cc2)[C@]12C(=O)Nc1ccc(I)cc12`, the z-score is 4.

As for `Cc1ccc(S[C@]2(C(=O)NC3CC3)CC(=O)N(Cc3ccccc3Cl)[C@@H]2c2ccc(CO)cc2I)cc1`, the z-score was 0.67.

`C[C@@H]1ON(c2ccc(C(=O)OC(C)(C)C)cc2)[C@H](c2ccc(Br)cc2)[C@H]1C(=O)N1C(=O)OC[C@H]1Cc1ccccc1`: the z-score is 0.71.
